Measurements from publication PMC5913336, “True equilibrium measurement of transcription factor-DNA binding affinities using automated polarization microscopy”.

These sequences were tested against T1, Kni (Drosophila melanogaster, UniProt P10734 2-102) (assay: FP; 33 mM phosphate pH 7.0, 90 mM NaCl, 0.01% Tween 20, 0.1 mM DTT, 0.5% agarose; room temperature). Settings: tags: N-GST (pGEX-6P-1, kept); dsDNA, one strand shown.
T1 sequence: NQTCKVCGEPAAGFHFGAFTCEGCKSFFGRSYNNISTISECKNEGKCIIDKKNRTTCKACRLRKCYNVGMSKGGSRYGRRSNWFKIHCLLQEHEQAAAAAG

| Sequence | binding signal | Kd [nM] |
| --- | --- | --- |
| CAAAACTAGACCACT | 3.9 Kd / Kd of best base at the position | – |
| CAATACTAGAGCACT | 6.63 Kd / Kd of best base at the position | – |
| CAAAACTTGAGCACT | 25.5 Kd / Kd of best base at the position | – |
| CAAAACTGGAGCACT | 1.5 Kd / Kd of best base at the position | – |
| AAAAACTAGAGCACT | 1.14 Kd / Kd of best base at the position | – |
| TAAAACTAGAGCACT | 1.43 Kd / Kd of best base at the position | – |
| CAAAACTAGAGCAAT | 2.66 Kd / Kd of best base at the position | – |
| CCAAACTAGAGCACT | 1.71 Kd / Kd of best base at the position | – |
| CAAAACTAGAGCACT | – | ~1.8 |
| CAAAACTAAAGCACT | 8.43 Kd / Kd of best base at the position | – |

The sequences below were run against T2, Cad (Drosophila melanogaster, UniProt P09085 273-344) (assay: FP; 20 mM Tris-acetate pH 7.0, 50 "nM" NaCl as printed (probably mM), 0.01% Tween 20, 0.1 mM DTT; conventional titration). Settings: tags: N-GST (pGEX-6P-1, kept); dsDNA, one strand shown.
T2 sequence: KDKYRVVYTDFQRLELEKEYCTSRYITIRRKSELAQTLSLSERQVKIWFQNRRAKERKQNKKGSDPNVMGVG

| Sequence | binding signal | Kd [nM] |
| --- | --- | --- |
| CACTTTTTAGA | 16 Kd / Kd of best base at the position | – |
| CGCTTTTTATA | 3.5 Kd / Kd of best base at the position | – |
| CACTTTTTGTA | 29 Kd / Kd of best base at the position | – |
| AACTTTTTATA | 2.9 Kd / Kd of best base at the position | – |
| CACTGTTTATA | 3.1 Kd / Kd of best base at the position | – |
| CACTTTCTATA | 37.9 Kd / Kd of best base at the position | – |
| CACTTTTCATA | 17.6 Kd / Kd of best base at the position | – |
| CACTTTTTTTA | 181 Kd / Kd of best base at the position | – |
| CACATTTTATA | 2.5 Kd / Kd of best base at the position | – |
| CACTTTATATA | 3 Kd / Kd of best base at the position | – |
| CACTTTTTAAA | 13.6 Kd / Kd of best base at the position | – |
| CACTTTTGATA | 50.5 Kd / Kd of best base at the position | – |
| CACTTTTTATC | 13.5 Kd / Kd of best base at the position | – |
| CAGTTTTTATA | 1.11 Kd / Kd of best base at the position | – |
| TACTTTTTATA | 1.3 Kd / Kd of best base at the position | – |
| CACTTTTTATA | – | ~0.05 |
| CACTTGTTATA | 16.7 Kd / Kd of best base at the position | – |
| CACCTTTTATA | 1.7 Kd / Kd of best base at the position | – |
| CACTCTTTATA | 7.2 Kd / Kd of best base at the position | – |
| GACTTTTTATA | 1.8 Kd / Kd of best base at the position | – |
| CAATTTTTATA | 2 Kd / Kd of best base at the position | – |
| CACTTATTATA | 2.8 Kd / Kd of best base at the position | – |
| CACTTTTTATT | 5.4 Kd / Kd of best base at the position | – |
| CCCTTTTTATA | 1 Kd / Kd of best base at the position | – |
| CACTATTTATA | 2.8 Kd / Kd of best base at the position | – |
| CACTTTTAATA | 4.1 Kd / Kd of best base at the position | – |
| CATTTTTTATA | 6.67 Kd / Kd of best base at the position | – |
| CTCTTTTTATA | 4.6 Kd / Kd of best base at the position | – |
| CACTTTGTATA | 27.9 Kd / Kd of best base at the position | – |
| CACTTTTTACA | 1.6 Kd / Kd of best base at the position | – |
